The source of these data is PubChem BioAssay (NCATS).

SMILES strings stand for the structures. Unmarked numbers belong to inactive results. Inconclusive results are not listed. The source made the active and inactive calls. The call rests on the fitted dose curve; in most records, active means well fitted curve in the direction sought with a large enough effect; inconclusive means small, poorly fitted or top-dose-only effect, or another doubt; inactive means no such curve, though single readings can be large; an effect the other way counts as inactive or inconclusive.

Experiment [1] deals with Zika virus NS2B-NS3 protease (linked construct). Briefly: Primary screen NINDS Rhodamine qHTS for Zika virus inhibitors (AID 1347160). Further: on the % scale 0 is the no-effect control and ±100 the full control effect; nearly all actives have a fitted effect of over 55% in size. In outline: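 Purified NS2B-NS3 protease with the NS2B hydrophilic domain joined by a flexible linker (25 nM) in 10 mM Tris-HCl pH 8.0, 0.01% Tween 20, preincubated 15 min at RT with compound; Rhodamine110 peptide substrate 1.5 µM; fluorescence change over 15 min; 4-parameter Hill fit.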
(In general: In qHTS, concentration-response curves come from the screen itself.)

Experiment [2] has as its target Calcium and integrin-binding protein 1 (Homo sapiens) (UniProt Q99828). Briefly: Primary qHTS for Identification of Calcium Integrin Binding Protein 1 (CIB1) Competitor (AID 1508620).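 Further: GST tagged CIB1 binding a fluorescein labelled alphaIIb integrin peptide tracer; top concentration of the series differs between compounds; on the % scale 0 is the no-effect control and ±100 the full control effect.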 The method, boiled down:
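Fluorescence polarization competition: CIB1-GST (1 uM final) preincubated with compound 15 min at room temperature, then FITC-labeled alphaIIb peptide (100 nM final) added for another 15 min. Polarization read at Ex 480/Em 540.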

A short description of experiment [3]: Primary qHTS for inhibitors of nuclear receptor binding SET domain protein 2 (NSD2) in an isogenic RCH-ACV NSD2 p.E1099K mutant (9B) (AID 1645876). Further: nearly all actives have a fitted effect of over 70% in size. Further: potency means the concentration at half of the fitted maximal effect.
Experiment [4] concerns the target Glutathione peroxidase 1 (Homo sapiens) (UniProt P07203). Kind of experiment: Primary qHTS Assay for Inhibitors of Recombinant Selenoprotein Glutathione Peroxidase 1 (GPX1) (AID 1845191). Further: nearly all actives have a fitted effect of over 65% in size. In outline:
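Recombinant GPX1 (10 nM final) was preincubated with compound for 30 min at room temperature, then reacted with 1 mM GSH, 0.5 mM CHP, 0.5 mM NADPH and 100 nM glutathione reductase; NADPH fluorescence (340/450 nm) was read at 0 and 15 min.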

Experiment [5] has as its target Phospholipid hydroperoxide glutathione peroxidase GPX4 (Homo sapiens) (UniProt P36969). Briefly: Primary qHTS Assay for Inhibitors of Recombinant Selenoprotein Glutathione Peroxidase 4 (GPX4) (AID 1845192). Further: nearly all actives have a fitted effect of over 65% in size. The method, boiled down: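 GR-coupled readout: 100 nM GR, 1 mM GSH, 0.5 mM NADPH; NADPH fluorescence (ex 340/em 450 nm) read at t=0 and after 15 min RT. GPX4 200 nM, preincubated 30 min with compound; substrate 0.5 mM CHP.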

For experiment [6], the target named is Luciferin 4-monooxygenase (Photinus pyralis) (UniProt P08659). Briefly: Primary firefly luciferase (FLuc) qHTS assay for identification of artifact compounds. (AID 1845220). Further: nearly all actives have a fitted effect of over 60% in size. To be noted: outcome: dose series up to 54.1 µM unless noted. The method, boiled down:
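In this counter-screen for luciferase artifacts, test compounds met substrate (10 uM each luciferin and ATP) before 10 nM enzyme started the reaction. Light output was measured 5 min later.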

Experiment [7] is described as follows: Primary fluorescence-based thiol-reactive (MSTI) qHTS assay for identification of artifact compounds. (AID 1845221).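 Further: thiol-reactive compounds lower the probe fluorescence signal; nearly all actives have a fitted effect of over 65% in size.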 In outline: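 One-hour, room-temperature, dark incubation of compound with 4 uM MSTI in PBS (pH 7.4, 2% DMSO) precedes a fluorescence read at 525 nm excitation, 598 nm emission; Hill-equation fitting yields concentration-response values.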
Experiment [8] deals with Nanoluciferase (engineered Oplophorus gracilirostris luciferase). Kind of experiment: Primary Nanoluciferase (NLuc) qHTS assay for identification of artifact compounds. (AID 1845222).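 Further: NLuc secreted into diluted conditioned medium of S16 cells; 0% = DMSO and -100% = no enzyme.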 In outline:
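Using secreted nanoluciferase in S16 culture medium (0.22 um filtered, 1:55 dilution), compounds were preincubated 15 min at RT. Signal was generated with Nano-Glo reagent (1:100) over 5 min.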

For another experiment, the system named is CRL-7250. Kind of experiment: Cytotoxic Profiling of Annotated Libraries Using Quantitative High-Throughput Screening (AID 1296008). Further: nearly all actives have a fitted effect of over 60% in size. Further: potency means the concentration at half of the fitted maximal effect. On max response: on the % scale 0 is the no-effect control and ±100 the full control effect. To be noted: Five cell lines viability, CellTiter-Glo ATP luminescence, 48-72 h; max response: hits give low values. In outline:
(§1)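 Compounds were pin-transferred onto cells and incubated 48 or 72 hr at 37 degree Celsius, 95% humidity. CellTiter-Glo was added, plates sat 10 min at room temperature, then ATP-coupled luminescence was imaged as the viability read-out.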

The next experiment concerns HEK293. Described as above. To be noted: Five cell lines viability, CellTiter-Glo ATP luminescence, 48-72 h; max response: hits give low values. The method, boiled down:
as §1
For orientation: Cellular ATP, detected with luciferase, serves as a proxy for viable cell number.

A further experiment relates to HaCat. Described as above. The following applies: Five cell lines viability, CellTiter-Glo ATP luminescence, 48-72 h; max response: hits give low values. In outline:
as §1

The test system of a further experiment is NIH3T3. The description is as above. The following applies: Five cell lines viability, CellTiter-Glo ATP luminescence, 48-72 h; max response: hits give low values. The method, boiled down: as §1
For the next experiment, the system named is C33A. Kind of experiment: Primary qHTS to identify gynecologic anti-cancer compounds using libraries of approved drugs and bioactive compounds (AID 1345084). Further: nearly all actives have a fitted effect of over 55% in size. Further: potency means the concentration at half of the fitted maximal effect. The following applies: Gynecologic cancer cell panel viability, ATPlite luminescence, 48 h; series mostly up to 57.5 µM. The method, boiled down: (§2)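 In this quantitative HTS, cell killing is estimated from loss of ATP-dependent luciferase light. Cells see five compound concentrations over a 48 h exposure.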

The test system of another experiment is CASKI. Described as above. To be noted: Gynecologic cancer cell panel viability, ATPlite luminescence, 48 h; series mostly up to 57.5 µM. In outline:
as §2

For another experiment, the system named is Es-2. The experiment is described as above. The following applies: Gynecologic cancer cell panel viability, ATPlite luminescence, 48 h; series mostly up to 57.5 µM. The method, boiled down:
as §2

A further experiment relates to Hek293T. The description is as above. To be noted: Gynecologic cancer cell panel viability, ATPlite luminescence, 48 h, control line for the selectivity index; series mostly up to 57.5 µM. In outline:
as §2

For a further experiment, the system named is OV90. The experiment is described as above. To be noted: Gynecologic cancer cell panel viability, ATPlite luminescence, 48 h; series mostly up to 57.5 µM. In outline: as §2
In another experiment the test system is PA-1. The description is as above. To be noted: Gynecologic cancer cell panel viability, ATPlite luminescence, 48 h; series mostly up to 57.5 µM. In outline:
as §2

In the next experiment the test system is Tov-21-G. The description is as above. The following applies: Gynecologic cancer cell panel viability, ATPlite luminescence, 48 h; series mostly up to 57.5 µM. The method, boiled down: as §2
For the next experiment, the system named is Tov112D. Described as above. To be noted: Gynecologic cancer cell panel viability, ATPlite luminescence, 48 h; series mostly up to 57.5 µM. The method, boiled down: as §2

Sequence of Glutathione peroxidase 1 (Homo sapiens) (P07203 whole entry, looked up): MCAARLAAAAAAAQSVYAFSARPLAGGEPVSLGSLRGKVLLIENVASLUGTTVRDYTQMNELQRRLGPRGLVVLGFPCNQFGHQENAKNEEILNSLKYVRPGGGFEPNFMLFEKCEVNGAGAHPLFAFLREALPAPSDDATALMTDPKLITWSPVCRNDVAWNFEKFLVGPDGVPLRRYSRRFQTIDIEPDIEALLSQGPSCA
Sequence of Calcium and integrin-binding protein 1 (Homo sapiens) (Q99828 whole entry, looked up): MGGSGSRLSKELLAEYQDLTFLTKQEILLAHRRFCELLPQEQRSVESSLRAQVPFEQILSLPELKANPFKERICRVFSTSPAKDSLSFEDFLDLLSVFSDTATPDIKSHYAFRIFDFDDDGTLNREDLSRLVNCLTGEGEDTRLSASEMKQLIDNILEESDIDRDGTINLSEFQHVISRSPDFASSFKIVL
Sequence of Phospholipid hydroperoxide glutathione peroxidase GPX4 (Homo sapiens) (P36969 whole entry, looked up): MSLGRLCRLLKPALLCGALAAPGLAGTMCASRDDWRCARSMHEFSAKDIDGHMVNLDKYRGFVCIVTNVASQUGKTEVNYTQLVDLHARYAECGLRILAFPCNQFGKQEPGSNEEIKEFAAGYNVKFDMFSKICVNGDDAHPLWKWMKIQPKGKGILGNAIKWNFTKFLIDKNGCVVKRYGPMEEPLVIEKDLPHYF

Turning to `N#CC(O[C@@H]1O[C@H](CO)[C@@H](O)[C@H](O)[C@H]1O)c1ccccc1` (some centres undefined), the Potency entry in experiment [1], in experiment [2], in experiment [3], in [4], in experiment [5] and in [7] was “inactive” in each case. In addition, the Potency result (in [8]; in the experiment on C33A; with CASKI; with Es-2; in the experiment on Hek293T; with OV90) was “inactive” throughout. For the same compound, the Potency entry in the experiment with PA-1, in the experiment on Tov-21-G and in the experiment with Tov112D was “inactive” in each case. In addition, the compound was called inactive (in experiment [6]; in the experiment with CRL-7250). Further, the max response is -8.76% with HEK293, -12% with HaCat and 1.1% in the experiment on NIH3T3.

Consider `C[C@]12CC[C@H](O[C@@H]3O[C@H](CO)[C@@H](O)[C@H](O)[C@H]3O[C@@H]3O[C@H](CO)[C@@H](O)[C@H](O)[C@H]3O)CC1=CC[C@@H]1[C@@H]2CC[C@]2(C)[C@@H](C3=CC(=O)OC3)CC[C@]12O`, for which the Potency result in experiment [1], in experiment [2], in experiment [4], in experiment [5], in [7] and in experiment [8] was “inactive” in each case. In addition, the Potency entry in the experiment with CASKI and in the experiment with OV90 was “inactive” in each case. The Potency in [3] is 2.16 µM (active); with CRL-7250, 3.85 µM (active); in the experiment on HEK293 it was 6.11 µM (active); with Tov-21-G, 6.31 µM (active). The outcome in experiment [6] is “inactive [at 25.7 µM]”. For the same compound, the max response is -17% with HaCat and 1.49% with NIH3T3.

For the compound `CC(=O)O[C@H]1CC[C@H]2[C@@H]3CC[C@H]4CC(=O)C=C(C)[C@]4(C)[C@H]3CC[C@]12C`, the Potency result in [1], in experiment [2], in experiment [4], in experiment [5], in [7] and in experiment [8] was “inactive” throughout. In addition, the Potency result with C33A, in the experiment with CASKI, in the experiment with Es-2, in the experiment on Hek293T, in the experiment with OV90 and in the experiment on PA-1 was “inactive” throughout. The Potency entry with Tov-21-G and in the experiment on Tov112D was “inactive” each time. The compound was classed as inactive (in experiment [6]; with HaCat). For the same compound, the values for the max response in the experiment with CRL-7250 and in the experiment with NIH3T3 were -4.94% and -1.67%, respectively. Moreover, the Potency in the experiment with HEK293 is 23.1 µM (active).

Take `C=C(C)[C@@H]1[C@H]2OC(=O)[C@H]1[C@]1(O)C[C@H]3O[C@]34C(=O)O[C@H]2[C@]14C`: the Potency result in experiment [1], in [2], in [3], in [4], in experiment [5] and in experiment [7] was “inactive” in each case. Besides, the Potency entry (in experiment [8]; in the experiment on C33A; with CASKI; in the experiment on Es-2; with Hek293T; with OV90) was “inactive” in each case. The Potency result with PA-1, in the experiment on Tov-21-G and with Tov112D was “inactive” throughout. Moreover, the call (in experiment [6]; in the experiment with CRL-7250; in the experiment on HEK293; with NIH3T3) was inactive.

Regarding `CCC1=CC2CN3CCc4c([nH]c5ccccc45)[C@@](C(=O)OC)(C2)[C@@H]13`, the Potency result (in [1]; in experiment [2]; in [4]; in experiment [8]; with C33A; in the experiment on CASKI) was “inactive” each time. The Potency result with Es-2, in the experiment on Hek293T, with OV90, in the experiment on PA-1, with Tov-21-G and in the experiment with Tov112D was “inactive” in each case. Besides, the compound was called inactive in experiment [6]. For the same compound, the max response was -21.4% with CRL-7250, -6.65% in the experiment with HEK293 and -7.15% in the experiment on HaCat.
